Assay results from PubChem BioAssay (NCI).
About 83,000 compounds went through this panel and 20% of them were active in at least one assay; those are over-represented in the sample as a whole.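 Activity criterion: percent growth below 10, measured after cells in 96-well plates were exposed to a single compound concentration for 48 hours.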 Activity calls are given as the source filed them.

Key:
Test in all cases: NCI-60 one-dose screen, 48 h (100 = growth as untreated, 0 = no growth, -100 = all killed)
Settings in all cases: 10 µM unless noted
HCT-15 colon = system: HCT-15 colon
HT29 colon = system: HT29 colon
SNB-75 CNS = system: SNB-75 CNS
SNB-19 CNS = system: SNB-19 CNS
U251 CNS = system: U251 CNS
PC-3 prostate = system: PC-3 prostate
SK-MEL-5 melanoma = system: SK-MEL-5 melanoma
UACC-62 melanoma = system: UACC-62 melanoma
LOX IMVI melanoma = system: LOX IMVI melanoma
SK-MEL-28 melanoma = system: SK-MEL-28 melanoma
SK-MEL-2 melanoma = system: SK-MEL-2 melanoma
EKVX NSCLC = system: EKVX NSCLC
SN12C renal = system: SN12C renal
UO-31 renal = system: UO-31 renal
TK-10 renal = system: TK-10 renal
ACHN renal = system: ACHN renal
CAKI-1 renal = system: CAKI-1 renal
A498 renal = system: A498 renal
CCRF-CEM leukemia = system: CCRF-CEM leukemia
MOLT-4 leukemia = system: MOLT-4 leukemia

Measured: growth

Cc1ccc(N=Nc2c(N)nn3c(-c4cc5cc(Br)ccc5oc4=O)ccnc23)cc1
inactive: HCT-15 colon 79.2% | HT29 colon 65% | SNB-75 CNS 61.3% | U251 CNS 13% | PC-3 prostate 88.3% | SK-MEL-5 melanoma 50.8% | UACC-62 melanoma 99.5% | LOX IMVI melanoma 51.8% | SK-MEL-28 melanoma 110% | SK-MEL-2 melanoma 108% | EKVX NSCLC 72.2% | SN12C renal 35.6% | UO-31 renal 79.8% | TK-10 renal 81.9% | ACHN renal 54.4% | CAKI-1 renal 80.8% | A498 renal 51.9% | CCRF-CEM leukemia 99.8% | MOLT-4 leukemia 98.6%
active: SNB-19 CNS -13%

COc1cc(/C=N/NC(=O)c2ccc(OCc3nc4ccc(Cl)cc4[nH]3)cc2)cc(OC)c1OC
active: SK-MEL-5 melanoma -19.9% | CCRF-CEM leukemia 3.83%
inactive: HCT-15 colon 37.4% | HT29 colon 21.4% | SNB-75 CNS 123% | SNB-19 CNS 55.5% | U251 CNS 52.8% | PC-3 prostate 35.5% | UACC-62 melanoma 16.7% | LOX IMVI melanoma 26% | SK-MEL-28 melanoma 32.4% | SK-MEL-2 melanoma 74.5% | EKVX NSCLC 33.3% | SN12C renal 48.7% | UO-31 renal 45.5% | TK-10 renal 74.9% | ACHN renal 39.1% | CAKI-1 renal 40.5% | A498 renal 121% | MOLT-4 leukemia 12.1%

C=CC[n+]1cccc2c3ccccc3ccc21
inactive: HCT-15 colon 94.7% | HT29 colon 47.3% | SNB-75 CNS 49.8% | SNB-19 CNS 26.5% | U251 CNS 16.6% | PC-3 prostate 43.7% | UACC-62 melanoma 61% | LOX IMVI melanoma 61.8% | SK-MEL-28 melanoma 69% | SK-MEL-2 melanoma 63.3% | EKVX NSCLC 23.7% | UO-31 renal 56.5% | TK-10 renal 67.1% | ACHN renal 88% | CAKI-1 renal 60.6% | A498 renal 48.6% | CCRF-CEM leukemia 47.3% | MOLT-4 leukemia 47.9%
active: SK-MEL-5 melanoma -39.8% | SN12C renal 8.67%

O=C(Cc1c(-c2cccc([N+](=O)[O-])c2)n(-c2ncnc3c2c(-c2ccccc2)c(-c2ccccc2)n3Cc2ccccc2)[nH]c1=O)c1ccc(Cl)c(Cl)c1
active: SK-MEL-5 melanoma -10.2% | SK-MEL-2 melanoma 1.5%
inactive: HCT-15 colon 62.3% | HT29 colon 37% | SNB-75 CNS 46.1% | SNB-19 CNS 25.9% | U251 CNS 26.4% | PC-3 prostate 30.7% | UACC-62 melanoma 14% | LOX IMVI melanoma 15.7% | SK-MEL-28 melanoma 46.3% | EKVX NSCLC 11.1% | SN12C renal 38.5% | UO-31 renal 39.8% | TK-10 renal 59% | ACHN renal 40.4% | CAKI-1 renal 21.1% | A498 renal 70.3% | CCRF-CEM leukemia 51.3% | MOLT-4 leukemia 41.9%

Cc1ccc(C(=O)C[n+]2cccc3c4ccccc4ccc32)cc1
inactive: HCT-15 colon 56.8% | HT29 colon 12.5% | SNB-75 CNS 43% | SNB-19 CNS 25.9% | U251 CNS 17.8% | PC-3 prostate 18.7% | UACC-62 melanoma 32.2% | SK-MEL-28 melanoma 44.5% | SK-MEL-2 melanoma 36.5% | EKVX NSCLC 28.9% | SN12C renal 14.7% | UO-31 renal 29.7% | TK-10 renal 41.3% | ACHN renal 50.6% | CAKI-1 renal 53.2% | A498 renal 75.2% | CCRF-CEM leukemia 28.1% | MOLT-4 leukemia 14.4%
active: SK-MEL-5 melanoma -88.8% | LOX IMVI melanoma -24.2%

COc1ccccc1NC(=O)c1ccc(NC(=O)CCl)s1
inactive: SNB-75 CNS 35.9% | SNB-19 CNS 42.1% | SK-MEL-2 melanoma 37.1% | EKVX NSCLC 59.7% | ACHN renal 10.2% | A498 renal 73.1%
active: HCT-15 colon -50.8% | HT29 colon -66.1% | U251 CNS -51.2% | PC-3 prostate -46.7% | SK-MEL-5 melanoma -23.3% | UACC-62 melanoma -83.2% | LOX IMVI melanoma -93.4% | SK-MEL-28 melanoma 1.77% | SN12C renal -52.8% | UO-31 renal -20.5% | TK-10 renal -6.19% | CAKI-1 renal -13.1% | CCRF-CEM leukemia -18.9% | MOLT-4 leukemia -19.5%

CN1CCc2c(sc3ncnc(N/N=C/c4cccc(Cl)c4Cl)c23)C1
active: HCT-15 colon -14.5% | HT29 colon -12.7% | SNB-19 CNS 4.21% | U251 CNS -96.3% | LOX IMVI melanoma -82.5% | ACHN renal -39.1% | CCRF-CEM leukemia 4.9% | MOLT-4 leukemia 6.34%
inactive: SNB-75 CNS 76.3% | PC-3 prostate 96% | SK-MEL-5 melanoma 80.7% | UACC-62 melanoma 92.5% | SK-MEL-28 melanoma 103% | SK-MEL-2 melanoma 104% | EKVX NSCLC 67.4% | SN12C renal 10.3% | UO-31 renal 42.6% | TK-10 renal 72.7% | CAKI-1 renal 79.4% | A498 renal 114%

O=C(Cn1c(-c2ccccc2)nc2ccccc21)N=Nc1c(O)[nH]c2ccc(Cl)cc12
active: HCT-15 colon 7.61% | HT29 colon 2.44% | SNB-75 CNS -49.5% | SNB-19 CNS -4.56% | UACC-62 melanoma -2.77% | LOX IMVI melanoma 8.05% | SK-MEL-28 melanoma -51% | EKVX NSCLC 9.78% | SN12C renal 5.72% | UO-31 renal 1.39% | ACHN renal -47.3% | A498 renal -5.31%
inactive: U251 CNS 13.4% | PC-3 prostate 21.7% | SK-MEL-5 melanoma 10.7% | SK-MEL-2 melanoma 17.6% | TK-10 renal 28.5% | CAKI-1 renal 13% | CCRF-CEM leukemia 31.8% | MOLT-4 leukemia 27.4%

C[C@@H]1CN(c2ccc3ncc(C#Cc4cncc(C(=O)Nc5ccc(CN6CCN(C)CC6)c(C(F)(F)F)c5)c4)n3n2)C[C@@H](C)O1
active: HCT-15 colon -91% | HT29 colon -60.5% | SNB-75 CNS -95.9% | SNB-19 CNS -99.8% | U251 CNS -68.8% | PC-3 prostate -54.9% | SK-MEL-5 melanoma -99.6% | UACC-62 melanoma -65.6% | LOX IMVI melanoma -96.8% | SK-MEL-28 melanoma -58.4% | SK-MEL-2 melanoma -88.4% | EKVX NSCLC -96% | SN12C renal -66.5% | UO-31 renal -99.3% | TK-10 renal -98% | ACHN renal -95.3% | CAKI-1 renal -95.3% | A498 renal -99% | CCRF-CEM leukemia -36% | MOLT-4 leukemia 4.86%

O=C(N=Nc1c(O)[nH]c2ccc(Cl)cc12)c1ccc2nc(-c3ccc(Cl)cc3)[nH]c2c1
active: SNB-75 CNS -21.3% | SNB-19 CNS -52.2% | U251 CNS -88.3% | UACC-62 melanoma -59% | LOX IMVI melanoma -100% | SK-MEL-28 melanoma -79.3% | SN12C renal -10.4% | CCRF-CEM leukemia 3.93% | MOLT-4 leukemia 6.71%
inactive: HCT-15 colon 78.6% | HT29 colon 16.9% | PC-3 prostate 28.1% | SK-MEL-5 melanoma 66.8% | SK-MEL-2 melanoma 11.8% | EKVX NSCLC 29.9% | UO-31 renal 87.3% | TK-10 renal 52.3% | ACHN renal 73.4% | CAKI-1 renal 82.8% | A498 renal 47.8%

Clc1ccc2c(NCCNC34CC5CC(CC(C5)C3)C4)ccnc2c1
active: HCT-15 colon -82% | HT29 colon -50.8% | SNB-75 CNS -74.9% | SNB-19 CNS -54.2% | U251 CNS -61.8% | PC-3 prostate -5.27% | SK-MEL-5 melanoma -96% | UACC-62 melanoma -89.9% | LOX IMVI melanoma -91.5% | SK-MEL-28 melanoma -93.5% | SK-MEL-2 melanoma -88% | EKVX NSCLC -67.5% | SN12C renal -74.5% | UO-31 renal -98.6% | TK-10 renal -94.7% | ACHN renal -95.8% | CAKI-1 renal -80.8% | A498 renal -94.2% | CCRF-CEM leukemia 4.53% | MOLT-4 leukemia -23.1%

O=c1[nH]c2ccccc2cc1COc1ccc(Nc2nccc(-c3ccc(Cl)cc3)n2)cc1
inactive: HCT-15 colon 101% | HT29 colon 105% | SNB-75 CNS 60.5% | SNB-19 CNS 93.4% | U251 CNS 86.5% | PC-3 prostate 106% | SK-MEL-5 melanoma 99.1% | UACC-62 melanoma 94.4% | LOX IMVI melanoma 96% | SK-MEL-28 melanoma 105% | SK-MEL-2 melanoma 99.6% | EKVX NSCLC 104% | SN12C renal 100% | UO-31 renal 98.7% | TK-10 renal 111% | ACHN renal 84.9% | CAKI-1 renal 87.5% | A498 renal 118% | CCRF-CEM leukemia 103% | MOLT-4 leukemia 102%

CNS(=O)(=O)N1CCc2c(Br)c3c(c(OC)c2C1CCc1ccccc1)OCO3 (stereo not given)
active: HCT-15 colon 2.11% | HT29 colon -25.4% | SNB-75 CNS -38.4% | SNB-19 CNS 4.35% | U251 CNS -63.6% | PC-3 prostate 4.03% | SK-MEL-5 melanoma -100% | UACC-62 melanoma -78.7% | LOX IMVI melanoma -95.1% | SK-MEL-28 melanoma -77.9% | SK-MEL-2 melanoma -66.2% | EKVX NSCLC -6.87% | SN12C renal -88.8% | UO-31 renal -20.1% | TK-10 renal -0.435% | ACHN renal 0.33% | CAKI-1 renal 5.41% | A498 renal -69.5% | MOLT-4 leukemia 1.16%
inactive: CCRF-CEM leukemia 12.4%

COc1ccc2[nH]c(=O)c(CSc3ccccc3Nc3nccc(-c4ccc(C(F)(F)F)cc4)n3)cc2c1
inactive: HCT-15 colon 12.9% | SNB-19 CNS 33.7% | U251 CNS 22.5% | SK-MEL-5 melanoma 48.8% | UACC-62 melanoma 47.9% | SK-MEL-28 melanoma 51.4% | SK-MEL-2 melanoma 41.9% | EKVX NSCLC 54.3% | UO-31 renal 26.9% | TK-10 renal 97.1% | A498 renal 39.9%
active: HT29 colon 4.71% | SNB-75 CNS -5.5% | PC-3 prostate 3.44% | LOX IMVI melanoma 7.62% | SN12C renal -30.8% | ACHN renal -29.4% | CAKI-1 renal -6.85% | CCRF-CEM leukemia 7.12% | MOLT-4 leukemia -8.19%

Cc1ccc(C(=O)Nc2cc(-c3ccncc3)cc(C(F)(F)F)c2)cc1C#Cc1cnc2cccnn12
inactive: HCT-15 colon 40.5% | HT29 colon 26.9% | SNB-75 CNS 93.7% | SNB-19 CNS 92.9% | U251 CNS 66.5% | PC-3 prostate 75.1% | SK-MEL-5 melanoma 34.4% | UACC-62 melanoma 14.4% | LOX IMVI melanoma 11.1% | SK-MEL-28 melanoma 16.2% | SK-MEL-2 melanoma 37.9% | EKVX NSCLC 64.3% | SN12C renal 34.8% | UO-31 renal 31.4% | TK-10 renal 63.7% | ACHN renal 46.6% | CAKI-1 renal 40.8% | A498 renal 48.9% | CCRF-CEM leukemia 30% | MOLT-4 leukemia 31.3%
